# According to paper PMC4336329 (PLoS ONE, 2015):
# Among all 310,000 compounds or so, about 2,200 (0.71%) showed an effect of 50% or more. The effect is printed as a negative number. The sample holds strong results, similar compounds and a random draw of the others, so the mix is not that of the screen.
# Biological target: human ether-à-go-go-related gene (hERG) potassium channel (human, UniProt Q12809)
# Assay: primary screen, population patch clamp on CHO cells stably expressing hERG; higher = less effect of the substance
# Sequence of human ether-à-go-go-related gene (hERG) potassium channel (Q12809 whole entry, looked up): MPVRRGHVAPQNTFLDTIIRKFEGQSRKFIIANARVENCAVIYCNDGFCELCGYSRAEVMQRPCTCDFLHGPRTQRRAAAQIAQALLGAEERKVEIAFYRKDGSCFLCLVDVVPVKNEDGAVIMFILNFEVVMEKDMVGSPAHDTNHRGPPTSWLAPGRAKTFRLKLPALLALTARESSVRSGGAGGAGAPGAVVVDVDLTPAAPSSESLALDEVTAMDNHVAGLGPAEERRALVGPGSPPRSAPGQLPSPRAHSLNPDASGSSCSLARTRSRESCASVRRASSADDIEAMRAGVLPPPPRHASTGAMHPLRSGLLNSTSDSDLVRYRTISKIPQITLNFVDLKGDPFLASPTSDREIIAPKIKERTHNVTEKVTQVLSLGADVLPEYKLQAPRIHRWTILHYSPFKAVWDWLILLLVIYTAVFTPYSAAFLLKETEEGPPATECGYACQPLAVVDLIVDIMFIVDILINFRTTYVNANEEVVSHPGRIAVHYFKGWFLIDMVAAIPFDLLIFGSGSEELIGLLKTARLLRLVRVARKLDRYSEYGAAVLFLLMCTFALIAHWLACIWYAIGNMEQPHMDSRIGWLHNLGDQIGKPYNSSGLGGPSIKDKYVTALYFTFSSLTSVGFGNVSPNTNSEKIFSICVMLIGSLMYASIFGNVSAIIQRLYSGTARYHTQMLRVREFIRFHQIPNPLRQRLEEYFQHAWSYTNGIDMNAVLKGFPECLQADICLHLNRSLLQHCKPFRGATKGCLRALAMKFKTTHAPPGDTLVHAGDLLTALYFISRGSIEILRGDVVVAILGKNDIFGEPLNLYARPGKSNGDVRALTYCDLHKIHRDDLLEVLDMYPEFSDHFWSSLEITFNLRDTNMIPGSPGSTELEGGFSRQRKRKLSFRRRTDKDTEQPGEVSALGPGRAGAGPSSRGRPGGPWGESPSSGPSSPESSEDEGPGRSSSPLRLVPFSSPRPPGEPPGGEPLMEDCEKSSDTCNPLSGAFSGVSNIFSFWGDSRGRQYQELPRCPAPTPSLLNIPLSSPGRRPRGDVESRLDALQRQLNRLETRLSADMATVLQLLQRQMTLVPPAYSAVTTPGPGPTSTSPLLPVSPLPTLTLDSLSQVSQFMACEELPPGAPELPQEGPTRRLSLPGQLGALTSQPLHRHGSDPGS
row,SMILES,"hERG current change (%, negative = inhibition) at 1uM [%]"
1,Cl.N=c1n(CCN2CCCCC2)c2ccccc2n1CC(O)c1cccc(Br)c1 (stereo not drawn),-41.7
2,Cc1ccc2oc(C(=O)N3CCN(C)C[C@@H]3C(C)C)c(C)c2c1,9.07
3,CC1=C(C(=O)Nc2ccccc2F)C(c2ccsc2)C2=C(CC(C)(C)CC2=O)N1 (stereo not drawn),1.33
4,CCOC(=O)C(NC(C)=O)(Nc1ccc(S(=O)(=O)Nc2ncccn2)cc1)C(F)(F)F (stereo not drawn),18.1
5,CCOC(=O)c1oc2cc(OCC(N)=O)ccc2c(=O)c1-c1ccc(OC)c(OC)c1,15.2
6,O=C(/C=C/c1cccc(F)c1)Nc1cc(S(=O)(=O)N2CCOCC2)ccc1N1CCCC1,0.626
7,COc1cc(OC)cc(C(=O)N2CCN(Cc3ccccc3Br)CC2)c1,9.25
8,O=C(CN1CCN(c2ccc(Cl)cc2)CC1)Nc1ccc(F)c(F)c1,-1.8
9,CSc1ccc(NC(=O)NCCCN2CCN(c3ccccc3F)CC2)cc1,-12.8
10,C[C@]12CCC3C(CCC4=C/C(=N/OCC(=O)NC(CCC(=O)O)C(=O)O)CC[C@@]43C)C1CCC2O (stereo partly drawn),10.5
11,COc1cc(NC(=O)C(C)Oc2ccccc2)c(OC)cc1NC(=O)c1ccccc1 (stereo not drawn),13.2
12,COc1ccc(CN2CCC(n3nccc3NC(=O)CCCc3ccccc3)CC2)cc1C,-67.3
13,Cc1ccc2c(CN3CCC(C)CC3)cc(=O)oc2c1,-1.03
14,COc1ccc(-c2cc(-c3ccco3)[nH]c(=O)c2C#N)cc1OC,13.5
15,CC(Nc1ccc(F)cc1)=[N+](C)CCNS(=O)(=O)c1ccc(Cl)cc1.[I-],-45.1
16,CCOc1ccc(N(C(=O)CNS(=O)(=O)c2ccccc2)C(CC)C(=O)NCc2ccco2)cc1 (stereo not drawn),4.35
17,COc1ccc(/C=C(/NC(=O)c2ccc(OC)c(OC)c2)C(=O)NCCCn2ccnc2)cc1,15.5
18,CC1CCCN(CC(O)COc2ccc(-c3ccccc3)cc2)C1 (stereo not drawn),-57.8
19,CC1C(=O)N2CCCc3cc(NC(=O)C(=O)NCc4ccccn4)cc1c32 (stereo not drawn),8.33
20,Cc1ccc(Cn2c(SCC(C)C)nc3c2c(=O)[nH]c(=O)n3C)cc1,9.48
21,Cc1ccccc1N1CCN(Cc2nc(Cc3ccccc3)no2)CC1,8.68

row,SMILES,"hERG current change (%, negative = inhibition) at 1uM [%]"
1,CC1(c2nnc(-c3cccc(Cl)c3)o2)CC(c2ccccc2F)=NO1 (stereo not drawn),8.2
2,Clc1ccc2c(c1)C(c1ccccc1Cl)=NCc1nnc(N3CCN(CCOc4ccccc4)CC3)n1-2.O=C(O)/C=C/C(=O)O,-50.8
3,COC(=O)c1cc(Br)c(=O)n(CCc2ccc(F)cc2)c1,-3.04
4,CCOc1ccc(-n2c(-c3ccc(Br)cc3)c[n+]3c2CCCCC3)cc1.[Br-],-46.5
5,NC(=O)COC(=O)c1ccc2c(c1)C(=O)N(Cc1ccco1)C2=O,9.91
6,CCc1ccccc1NC(=O)CCNS(=O)(=O)c1cc(Br)cnc1N,0.979
7,S=c1[nH]nc(-c2cc(-c3ccco3)[nH]n2)n1-c1ccccc1,3.15
8,CCCCNc1ccccc1C(=O)OCC(=O)Nc1ccc(S(N)(=O)=O)cc1,0.586
9,COC(=O)c1[nH]c2ccccc2c1NC(=O)CN1CCN(C/C=C/c2ccccc2)CC1,-84.4
10,Cc1cc(NS(=O)(=O)c2ccc(NC(=O)COc3ccc(Cl)cc3Cl)cc2)no1,-0.394
11,CCOc1ccccc1NC(=O)c1ccc(OCC)c([N+](=O)[O-])c1,1.13
12,COC(=O)[C@@H]1[C@H]2C[C@H]3c4[nH]c5ccccc5c4CCN3C[C@@H]2CC[C@@H]1O,-21.3
13,Cc1ccc(N(CC(O)CN2CCCCC2)S(=O)(=O)c2ccccc2)cc1 (stereo not drawn),-68.7
14,COc1ccc(C(=O)C2CCN(C(=O)c3ccc(F)cc3)CC2)cc1,2.02
15,Cc1cc(=O)[nH]c(N/N=C/c2c[nH]c3ccccc23)n1,9.01
16,CN(C)c1ccc(-c2noc(C3CCN(S(=O)(=O)c4cccc(C(=O)O)c4)CC3)n2)cc1,13.6
17,CCN(CC)CCN(Cc1cc2ccc(C)cc2[nH]c1=O)C(=O)NC1CCCCC1,-23.9
18,CNC(=S)N1CCN(c2ccc([N+](=O)[O-])cc2)CC1,-40.5
19,CCOc1ccc(C(=O)c2cnc3ccccc3c2N2CCN(CC)CC2)cc1,-43.9
20,CCOC(=O)CCc1c(C)c(C#N)c2nc3ccccc3n2c1-n1ccnc1C,-20.4
21,Fc1ccc2[nH]c3c(NCc4ccccc4)ncnc3c2c1,15.4
